# Mito fusion act: mitochondrial division inhibition or fusion activation; S. cerevisiae fusion-defective mutant growth rescue, CellTiterGlo 48 h; Potency, µM (doses to about 46.1 µM), for inactives: at the highest dose growth rescue (activation), actives largely listed as activators; AID 485298; 0.23% of 320,000 active; also: % of control where 0% means no effect; nearly all actives have a fitted effect of over 45% in size
#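 Yeast fusion mutant, YPEG (non-fermentable carbon), compound, 48 h at 37C non-permissive; CellTiterGlo added, 10 min RT, luminescence read. Rescued growth = division inhibition.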
# Chronic BCR inh: blocks chronic active B-cell receptor signaling | Potency, µM (doses to about 46.1 µM), for the others: at the top dose activity change, negative = inhibition, actives largely listed as inhibitors | AID 493014 | 0.05% of 340,000 active | ABC-DLBCL IkBa-CBG/CBR reporter, luminescence ratio, 4 h; active = well fitted inhibition curve with a large enough effect in the signal ratio, with a control signal flat, not every such curve was filed as active; inconclusive = small, poorly fitted or top-dose-only effect, or effect the other way, or a change in a side signal; the % refers to the signal ratio;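 also: plate controls were basal doxycycline-induced cells for no effect and cells given 10 µM MG132 for full effect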
#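 TMD8 ABC-DLBCL cells carrying doxycycline-inducible green luciferase fused to IkappaBalpha plus unfused red luciferase were exposed to compounds (up to 46 uM) for 4 hrs at 37C. Activity came from the overlap-corrected green/red luminescence ratio.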
# Integrin act MD: integrin-mediated muscular dystrophy alleviation activation. AID 624291. alpha7betagal myoblasts, beta-gal FDG fluorescence, 48 h. Potency, µM (series often up to 38.3 µM), inactives show at the highest dose activation, hits mostly activators. 0.064% of 350,000 active;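 also: 100% = response of the positive control SU9516; nearly all actives have a fitted effect of over 60% in size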
#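 alpha7betagal+/- myoblasts (passage 13, 250/well) treated 48 h at 37C with compounds at 1:260 dilution of DMSO stock. Lysed, then beta-galactosidase activity read as FDG fluorescence (ex 480/em 540) after 30 min, with pre-read for autofluorescence.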
# RORgamma inh: ROR gamma (mouse) transcription inhibition; P51450; 5.4% of 310,000 active; Potency, µM (doses to about 53.6 µM), without a hit: top-dose activity change, negative = inhibition, hits mostly inhibitors; Drosophila S2 Gal4-RORgamma UAS-luciferase reporter, 20 h; also: % is scaled to controls: 0 for no effect and ±100 for the full control effect; nearly all actives have a fitted effect of over 60% in size
# Target sequence (P51450 whole entry, looked up, the tested form may be a part): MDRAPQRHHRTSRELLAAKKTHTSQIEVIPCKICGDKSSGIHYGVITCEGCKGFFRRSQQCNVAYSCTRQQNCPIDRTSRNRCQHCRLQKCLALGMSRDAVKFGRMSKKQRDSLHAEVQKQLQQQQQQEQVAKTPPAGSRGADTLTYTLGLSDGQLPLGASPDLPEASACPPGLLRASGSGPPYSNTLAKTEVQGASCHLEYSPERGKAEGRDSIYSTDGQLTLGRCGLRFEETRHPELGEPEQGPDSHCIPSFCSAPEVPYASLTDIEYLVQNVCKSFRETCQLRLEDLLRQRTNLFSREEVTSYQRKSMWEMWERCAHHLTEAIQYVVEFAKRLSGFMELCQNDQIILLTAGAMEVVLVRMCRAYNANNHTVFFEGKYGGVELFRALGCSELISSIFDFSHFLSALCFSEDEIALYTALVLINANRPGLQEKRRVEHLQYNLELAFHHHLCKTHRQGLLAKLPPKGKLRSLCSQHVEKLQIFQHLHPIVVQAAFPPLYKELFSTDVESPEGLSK
#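 Drosophila S2 cells stably expressing Gal4-DBD/mouse RORγ fusion under metallothionein promoter plus UAS-luciferase; compound 1 h, then 700 uM CuSO4 induction for 20 h at ambient temperature; inhibition read as reduced luminescence.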
# Gal4-VP16 FLuc: counter-screen for ROR gamma inhibitors: Gal4-VP16 reporter | Drosophila S2 Gal4-VP16 UAS-luciferase, luminescence, 20 h | Potency, µM (highest dose often 53.6 µM), for the others: at the top dose activity, negative = inhibition, most hits filed as inhibitors | 3.5% of 310,000 active;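 also: Gal4-VP16 expression switched on by copper sulfate through the metallothionein promoter; % is scaled to controls: 0 for no effect and ±100 for the full control effect; nearly all actives have a fitted effect of over 50% in size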
# uPA surface inh: blocks generation of uPA at the cell surface | cell surface uPA generation assay, qHTS | Potency, µM (doses to about 38.3 µM), inactives show at the highest dose activity change, negative = inhibition, usual class: inhibitors | 0.31% of 330,000 active | AID 540303; active = well fitted inhibition curve with a large enough effect; inconclusive = small, poorly fitted or top-dose-only effect; inactive = no such curve, though single readings can be large or run the other way; tested in mouse RAW 264.7 cells; also: % is scaled to controls: 0 for no effect and ±100 for the full control effect; nearly all actives have a fitted effect of over 55% in size
# * = called active by the depositor; ? = inconclusive; . = not tested or not shown; ! = repeats disagree; [ ] = another dose, or the depositor's remark. This is a sample that favours compounds with a hit; in the whole collection about 5.5% have one here. Unless noted, calls follow the shape of the dose curve; as a rule, active = well fitted curve in the direction sought with a large enough effect; inconclusive = small, poorly fitted or top-dose-only effect, or another doubt; inactive = no such curve, though single readings can be large; an effect the other way counts as inactive or inconclusive. Potency is read from the fitted curve at half-maximal effect.
SMILES,Mito fusion act,Chronic BCR inh,Integrin act MD,RORgamma inh,Gal4-VP16 FLuc,uPA surface inh
c1ccc2[nH]c(-c3ccnc4ccccc34)nc2c1,3%,?,-10%,16%,15%,-5%
O=C(NNC(=S)NCc1ccc(Cl)cc1)c1ccc(Br)o1,16%,?,?,10%,-3%,5%
C=C(C(C)=O)C(O)c1cccc(OC)c1 (centres undefined),.,.,.,-3%,7%,.
CN(O)/C=C1\C(=O)Nc2ccccc21,0%,6%,-24%,10%,-1%,3%
CNC(=S)N=Nc1c(O)[nH]c2ccc(C(C)C)cc12,-8%,-23%,-31%,4µM*,2.8µM*,-5%
CCOCc1c(C(=O)NCc2ccccc2CN2CCCC2)oc2ccccc12,7%,?,-26%,.,.,14%
Cc1cc(C(F)(F)F)nn1Cc1n[nH]c(=S)n1-c1cccc(Cl)c1,-4%,5%,7%,11µM*,?,6%
Cc1cc(OC(C)C(=O)Nc2ccncc2)ccc1Cl (centres undefined),0%,-2%,-66%,19%,11µM*,-21%
Cc1ccccc1C(=O)NC(=S)NCCC1=CCCCC1,5%,?,-13%,4µM*,16µM*,-2%
COc1ccc(-c2cc(C(F)(F)F)nc(S(C)(=O)=O)n2)cc1,10%,?,-68%,13µM*,8.9µM*,-13%
COc1ccc(CNc2nc(-c3c(C)noc3C)nc3ccccc23)c(OC)c1,.,.,.,12%,8%,.
N=C(N)SCCc1ccc(CCSC(=N)N)cc1,21µM*,.,.,.,.,.
O=C(NC(=S)NC(c1ccccc1)c1ccncc1)c1ccccc1 (centres undefined),?,?,-31%,11µM*,?,2%
COc1ccc(N2CCN(C(=O)Cc3c(C(=O)O)c(C)cn3C)CC2)cc1,.,6%,.,.,.,.
COc1ccccc1NS(=O)(=O)c1cccc(C(=O)OCC(=O)Nc2cc(C)on2)c1,3%,?,-10%,11µM*,-25%,-3%
CNc1nnc(-c2ccc(N(C)C)cc2)s1,-3%,?,5%,?,8.9µM*,?
CCOC(=O)COC(=O)c1ccc(O)cc1,1%,4%,13%[7.66 µM],34%,14%,3%
CCc1ccc(NC(=S)Nc2cc(OC)c(NC(=O)C(C)C)cc2OC)cc1,7%,0%,-8%,8.9µM*,18µM*,1%
O=C(Nc1sc2c(c1C(=O)O)CCCCC2)c1ccco1,?,?,-19%[7.66 µM],-41%,?,-17%
O=C(N/N=C/c1cn(CCOc2ccccc2)c2ccccc12)c1ccncc1,9%,-1%,-1%,6.3µM*,10µM*,-6%
CCCNC(=O)/C=C/c1ccc(C(C)C)cc1,7%,?,-18%,-7%,0%,-3%
O=C(NC(=S)Nc1ccc2c(c1)OCO2)c1ccc(Cl)cc1,2%,1%,-3%,5µM*,5.6µM*,0%
CCOc1ccc(NC(=S)NCCCN2CCOCC2)cc1,30%,6%,-10%,-24%,-7%,-4%
COc1ccc(OC)c2nc3c(cc12)CCC3,3%,0%,1%,16µM*,?,-7%
CCC(C)(C)c1ccc(CC(C)CN2C[C@@H](C)O[C@@H](C)C2)cc1 (some centres undefined),.,.,.,1%,?,.
Cc1sc2nc(CN(Cc3ccccc3)C(=O)NC3CCCCC3)[nH]c(=O)c2c1C,.,.,16%,.,.,-18%
COc1cc(OC)c(OC)cc1/C=N/n1c(COc2ccccc2)n[nH]c1=S,-12%,?,-4%,-39%,-9%,-2%

# From PubChem BioAssay
